Laboratory results taken from the supplement of paper PMC10498489.
Screen size: about 2,300 compounds; about 330 (14%) showed activity. A selection follows. A number with no mark means an inactive call.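 How the source made its calls: active = median modified Z-score above 1.96; inactive = 1.96 or below.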

tested on: HepG2 Srxn1-GFP reporter cells (+30 nM CDDO-Me); assay: Srxn1-GFP intensity median modified Z-score relative to plate median; higher = stronger NRF2 / oxidative stress reporter activation, active = hit call of the paper; details: 10 µM; exposure time: 24h
How it was run: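 Values give the median, over replicates, of the modified Z-score of GFP intensity on each plate. HepG2 Srxn1-GFP BAC reporter cells were co-treated for 24 h with an NRF2 activator at 30 nM and compound at 10 μM (≤0.1% DMSO) in three replicate plates, then analysed per cell for cytoplasmic GFP on confocal images with at least 100 cells. Scaling used 1.4826 × median absolute deviation.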

SMILES	Srxn1-GFP intensity median modified Z-score
Cc1cc(O)c(C)c(O)c1C(=O)O [euspeclibcmpd2002]	-0.247
CN(Cc1cnc2[nH]c(=N)[nH]c(=N)c2n1)c1ccc(C(=O)NC(CCC(=O)O)C(=O)O)cc1 (centres undefined) [euspeclibcmpd190]	8.95 (active)
NCCCS(=O)(=O)O [euspeclibcmpd386]	-0.0155
COC(=O)C1OC(=O)C2OC23C1(C)CCC1C2(C)CCC(=O)C(C)(C)C2CC(OC(C)=O)C13C (centres undefined) [euspeclibcmpd1948]	-0.0565
CC(CCC(=O)O)C1CCC2C3CCC4CC(O)CCC4(C)C3CC(=O)C12C (centres undefined)	0.291
COc1ccc(CC(=O)c2ccc(O)cc2O)cc1 [euspeclibcmpd1699]	1.77
COC(=O)C(Cc1ccccc1)NC(=O)C(N)CC(=O)O (centres undefined) [euspeclibcmpd740]	-0.355
COc1cc2c(cc1OC)-c1c(oc3cc(O)cc(O)c3c1=O)CO2 [euspeclibcmpd2244]	-0.157
O=C(C(O)CO)C(O)CO (stereo not drawn) [euspeclibcmpd2280]	-0.0858
CC1=CC(=O)c2ccccc2C1=O [euspeclibcmpd446]	5.02 (active)
CC(C)(Sc1cc(C(C)(C)C)c(O)c(C(C)(C)C)c1)Sc1cc(C(C)(C)C)c(O)c(C(C)(C)C)c1 [euspeclibcmpd377]	-0.0593
CC(=O)OCC(=O)[C@@]1(O)[C@H](C)CC2C3CC=C4CC(=O)C=C[C@]4(C)[C@@]3(F)[C@@H](O)C[C@@]21C (some centres undefined) [euspeclibcmpd2125]	-0.395
O=C1c2cccc(O)c2C(=O)c2c(O)cccc21 [euspeclibcmpd3]	19.4 (active)
Oc1c(Br)cc(Br)c2cccnc12 [euspeclibcmpd1032]	4.39 (active)
COC1(C)CCC2OC2(C)CCC2C1CC2(C)C (centres undefined) [euspeclibcmpd2008]	-0.165
Cn1cc(O)[nH]c1=N [euspeclibcmpd1004]	-0.153
COC(=O)C(C)=CCC12OC(C)(C)C3CC(=CC4C(=O)c5c(OC)c6c(c(CC=C(C)C)c5OC431)OC(C)(CCC=C(C)C)C=C6)C2=O (centres undefined) [euspeclibcmpd2284]	55.9 (active)
O=C(C=Cc1ccc(O)c(O)c1)OC(Cc1ccc(O)c(O)c1)C(=O)O (stereo not drawn) [euspeclibcmpd2083]	-0.529
Cn1c(O)cc(-c2ccccc2)c1O [euspeclibcmpd796]	-0.502
CO[C@@]1(NC(O)=c2sc(=C(C(N)=O)C(=O)O)s2)C(=O)N2C(C(=O)O)=C(CSc3nnnn3C)CSC21 (some centres undefined) [euspeclibcmpd474]	-0.0789
CC(C)(O)c1ccccc1CC[C@@H](SCC1(CC(=O)O)CC1)c1cccc(/C=C/c2ccc3ccc(Cl)cc3n2)c1 [euspeclibcmpd2362]	8.32 (active)
CCC(C)C(=O)O[C@H]1C[C@H](O)C=C2C=C[C@H](C)[C@H](CC[C@@H](O)C[C@@H](O)CC(=O)O)C21 (some centres undefined) [euspeclibcmpd2392]	-0.0232
C=C(C)[C@@H]1CC[C@]2(C)CC[C@]3(C)[C@@H](CCC4[C@@]5(C)CC[C@H](O)C(C)(C)C5CC[C@]43C)C12 (some centres undefined) [euspeclibcmpd1455]	-0.31
CC(=O)OC1CCC2(C)C3CC(=O)C4(C)C(CC5OC6(CCC(C)CO6)[C@@H](C)C54)C3CC[C@H]2C1 (some centres undefined) [euspeclibcmpd1545]	-0.224
